The results in this text go back to PubChem BioAssay.

Each structure is given as a SMILES string. Active and inactive are the calls of the source.

Experiment [1] can be described thus: E. coli DRC41 culture turbidity changes, primary screen, E. coli filamentation inducer project, strain DRC41, OD650, 48 h (AID 1152).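 Note: E. coli MC1000 strain DRC41 lacking acrAB efflux pump and sulA.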 To be noted: E. coli DRC41 (acrAB sulA), higher = more signal, called active from +8 up or from −8 down.
A short description of experiment [2]: small-molecule binders of probe aLefty1, primary screen, biochemical, small-molecule microarray, 635/667 nm fluorescence (AID 1153).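 Note: score merges spot fluorescence with signal-to-noise ratio from the scanned slide images.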 As to conditions: higher = more signal.
The nature of experiment [3]: PSAC antagonists in infected red cells, primary screen, cell-based, P. falciparum Indochina, OD700, 1 h (AID 1154). As to conditions: P. falciparum Indochina infected RBC osmotic lysis, higher = more signal, called active from +8 up or from −8 down.
A short description of experiment [4]: PSAC antagonists in infected red cells, primary screen, cell-based, P. falciparum Indochina, OD700, 2 h (AID 1155).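 Note: lysis reports solute entry through the parasite surface anion channel PSAC; channel blockers reduce lysis of infected cells.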 To be noted: P. falciparum Indochina infected erythrocytes, osmotic lysis OD700; higher = more signal, called active from +8 up or from −8 down.
Experiment [5] in a line: osmotic lysis modulators in infected erythrocytes, primary screen, PSAC antagonist project, cell-based, P. falciparum Indochina, OD700, 3 h (AID 1156). To be noted: higher = more signal, called active from +8 up or from −8 down.
Experiment [6] is described as follows: PSAC antagonists in infected red cells, primary screen, cell-based, P. falciparum Indochina, OD700, 18 h (AID 1157). As to conditions: P. falciparum Indochina infected erythrocytes, osmotic lysis OD700, 18 h; higher = more signal, called active from +8 up or from −8 down.
The nature of experiment [7]: modulators of S6 phosphorylation in cells, primary screen, cell-based, A549, cytoblot, luminescence, serum-stimulated (AID 1158).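 Note: serum-stimulated A549 lung adenocarcinoma cells; signal is phosphorylated S6 detected by cytoblot immunostaining with HRP secondary.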 To be noted: A549 phospho-S6 cytoblot, 5 h, higher = more signal.
Experiment [8] concerns the target NADPH oxidase 2 (Homo sapiens) (UniProt P04839). Briefly: NOX2-dependent H2O2 signal modulators, primary screen, NOX inhibitor project, cell-based, HEK293-NOX2, PMA-stimulated, Amplex Red fluorescence (AID 1159). Note: test concentration not given here. As to conditions: 45 min, higher = more signal, called active from +8 up or from −8 down.
The target of experiment [9] is NADPH oxidase 4 (Homo sapiens) (UniProt Q9NPH5). Briefly: NOX4-dependent H2O2 signal modulators, primary screen, NOX inhibitor project, cell-based, HEK293-NOX4, tetracycline-induced, Amplex Red fluorescence (AID 1160). As to conditions: 45 min, higher = more signal, called active from +8 up or from −8 down.
Experiment [10] deals with NADPH oxidase 5 (Homo sapiens) (UniProt Q96PH1). Briefly: NOX5-dependent H2O2 signal modulators, primary screen, NOX inhibitor project, cell-based, HEK293-NOX5, Amplex Red fluorescence (AID 1161). As to conditions: HEK293-NOX5, ionomycin, 45 min, higher = more signal.
NADPH oxidase 5 (Homo sapiens), sequence (Q96PH1 whole entry, looked up): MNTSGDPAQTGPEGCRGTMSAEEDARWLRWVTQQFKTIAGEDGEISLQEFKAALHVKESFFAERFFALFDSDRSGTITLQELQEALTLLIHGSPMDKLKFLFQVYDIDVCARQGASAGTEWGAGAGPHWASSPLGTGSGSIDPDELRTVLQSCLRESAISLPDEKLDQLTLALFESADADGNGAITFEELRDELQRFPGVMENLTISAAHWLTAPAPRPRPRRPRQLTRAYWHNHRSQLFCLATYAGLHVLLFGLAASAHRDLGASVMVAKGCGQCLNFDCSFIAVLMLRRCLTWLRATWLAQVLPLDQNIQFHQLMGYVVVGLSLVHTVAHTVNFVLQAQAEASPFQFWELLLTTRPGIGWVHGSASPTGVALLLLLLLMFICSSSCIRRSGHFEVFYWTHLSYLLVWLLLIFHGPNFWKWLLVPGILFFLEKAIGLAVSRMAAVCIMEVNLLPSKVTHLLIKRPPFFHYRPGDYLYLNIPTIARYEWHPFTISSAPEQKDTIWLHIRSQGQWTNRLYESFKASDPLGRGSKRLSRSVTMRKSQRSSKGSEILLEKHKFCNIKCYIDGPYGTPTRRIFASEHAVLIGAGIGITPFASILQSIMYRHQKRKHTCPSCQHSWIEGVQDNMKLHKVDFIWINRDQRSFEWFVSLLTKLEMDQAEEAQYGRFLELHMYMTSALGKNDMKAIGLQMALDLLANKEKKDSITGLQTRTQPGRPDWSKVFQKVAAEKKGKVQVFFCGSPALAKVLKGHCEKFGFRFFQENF

NADPH oxidase 2 (Homo sapiens), sequence (P04839 whole entry, looked up): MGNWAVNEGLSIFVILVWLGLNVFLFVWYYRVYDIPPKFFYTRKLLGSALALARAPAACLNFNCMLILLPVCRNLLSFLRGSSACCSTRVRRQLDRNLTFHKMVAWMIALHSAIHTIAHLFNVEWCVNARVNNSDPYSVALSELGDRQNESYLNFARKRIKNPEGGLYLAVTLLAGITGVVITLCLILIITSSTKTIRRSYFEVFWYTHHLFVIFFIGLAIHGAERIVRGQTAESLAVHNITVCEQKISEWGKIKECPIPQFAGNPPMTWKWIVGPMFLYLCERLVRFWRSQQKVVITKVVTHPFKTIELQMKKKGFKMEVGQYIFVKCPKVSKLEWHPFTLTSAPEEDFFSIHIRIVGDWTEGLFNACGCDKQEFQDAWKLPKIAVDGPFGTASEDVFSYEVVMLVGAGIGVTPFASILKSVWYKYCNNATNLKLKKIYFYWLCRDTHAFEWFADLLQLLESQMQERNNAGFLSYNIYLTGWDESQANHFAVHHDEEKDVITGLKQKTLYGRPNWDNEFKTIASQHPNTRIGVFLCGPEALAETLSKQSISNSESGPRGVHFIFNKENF
NADPH oxidase 4 (Homo sapiens), sequence (Q9NPH5 whole entry, looked up): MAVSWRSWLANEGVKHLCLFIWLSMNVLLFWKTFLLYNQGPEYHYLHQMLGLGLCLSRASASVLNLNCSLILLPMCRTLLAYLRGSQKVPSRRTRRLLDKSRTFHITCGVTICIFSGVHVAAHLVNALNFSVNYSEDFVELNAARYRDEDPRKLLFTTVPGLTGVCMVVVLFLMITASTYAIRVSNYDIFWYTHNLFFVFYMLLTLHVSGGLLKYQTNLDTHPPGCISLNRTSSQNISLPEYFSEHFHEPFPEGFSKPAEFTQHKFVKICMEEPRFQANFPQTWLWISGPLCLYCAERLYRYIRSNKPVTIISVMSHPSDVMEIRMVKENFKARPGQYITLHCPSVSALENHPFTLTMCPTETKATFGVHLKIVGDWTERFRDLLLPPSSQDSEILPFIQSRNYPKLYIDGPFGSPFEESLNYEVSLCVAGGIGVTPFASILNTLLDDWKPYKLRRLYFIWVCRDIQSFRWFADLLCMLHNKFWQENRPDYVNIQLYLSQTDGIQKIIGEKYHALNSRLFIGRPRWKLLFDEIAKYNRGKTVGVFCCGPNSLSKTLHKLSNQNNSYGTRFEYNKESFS

Take `CCOC(=O)C1=CC[C@H]2C(=O)N(c3ccccc3)C(=O)[C@@H]12`: the z-score in experiment [1] was -1.58 (inactive); in [3] it was 0.399 (inactive); in experiment [4] it was 0.772 (inactive); in experiment [5] it was 0.692 (inactive); in experiment [6] it was 0.339 (inactive); in [7], -0.743. Further, the z-score was -0.234 (inactive) in experiment [8], -2.03 (inactive) in experiment [9] and -2.36 in [10]. In addition, in experiment [2], the composite z-score turned out to be 0.0027.

Consider `COC(=O)c1c(CC[C@@H](CO)NC(=O)N[C@H](Cc2ccccc2)Cn2cc(-c3ccccn3)nn2)oc(C(C)=O)c1C(=O)OC`, for which the z-score in experiment [1] is -0.72 (inactive); in experiment [3], 27.1 (active); in [4], 12.7 (active); in experiment [5], 0.729 (inactive); in experiment [6] it was 1.41 (inactive); in [7] it was 0.032. For the same compound, the z-score in [8] is -1.52 (inactive); in experiment [9] it was 0.594 (inactive); in [10], 1.24. Further, the composite z-score in experiment [2] is -0.194.

Turning to `NCCCCCCNC(=O)[C@H]1C[C@H]2C(=O)N[C@@H](Cc3ccccc3)C(=O)N2[C@H]1c1cccc(OCCO)c1`, the z-score in experiment [1] is 0.921 (inactive); in experiment [3], 5 (inactive); in experiment [4] it was 0.944 (inactive); in experiment [5] it was 2.3 (inactive); in [6], 0.472 (inactive); in experiment [7], -0.147. Also, the z-score in experiment [8] is 0.997 (inactive); in experiment [9], 0.736 (inactive); in [10], 0.392. The composite z-score in experiment [2] is -0.141.

Regarding `O=C1C[C@@](C(=O)NCc2ccccc2)(c2ccc([N+](=O)[O-])cc2)[C@@H](c2ccc(CO)cc2)N1CC12CC3CC(CC(C3)C1)C2`, the z-score in [1] is 0.874 (inactive); in experiment [3], 5.33 (inactive); in experiment [4] it was 0.786 (inactive); in experiment [5], 3.76 (inactive); in experiment [6] it was 0.674 (inactive); in experiment [7] it was -0.0355. The values for the z-score in experiment [8], in experiment [9] and in [10] were 0.208 (inactive), -0.821 (inactive) and 1.1, respectively. This compound showed a composite z-score in experiment [2] of -0.287.

On to `CC(C)(C)OC(=O)CC[C@@]1(C(=O)N2CCCCC2)N=C(c2ccc(OCCCO)cc2)O[C@@H]1c1ccccc1`, for which the z-score in [1] is -0.56 (inactive); in [3], 26.6 (active); in experiment [4] it was 19.2 (active); in experiment [5] it was 1.79 (inactive); in experiment [6] it was 2.14 (inactive); in experiment [7], -0.354. The z-score in experiment [8] was -2.08 (inactive); in experiment [9], 1.7 (inactive); in experiment [10], 0.0911. Besides, the composite z-score in [2] stood at 0.349.

`O=C1NC(=O)C2C1C=CC(C(O)c1ccc(I)cc1)N2Nc1ccc(Cl)cc1Cl` (stereo not given): the z-score is -0.971 (inactive) in [1]; 5.17 (inactive) in [3]; 0.872 (inactive) in experiment [4]; -1.72 (inactive) in experiment [5]; -1.16 (inactive) in experiment [6]; 1.22 in [7]. Besides, the z-score in experiment [8] was -0.204 (inactive); in [9], -4.36 (inactive); in experiment [10], -0.634. In [2], this compound yielded a composite z-score of 0.618.

As to `CCCCN1CC=CC23O[C@@H]4/C=C\CCCOC(=O)C4[C@H]2C(=O)N(CCCCCO)[C@@H]3C1=O` (stereo not given in full), the z-score in experiment [1] is -0.852 (inactive); in experiment [3], 0.896 (inactive); in [4], 0.481 (inactive); in experiment [5], -0.765 (inactive); in experiment [6], 0.0625 (inactive); in [7], -0.782. The z-score in [8] is 1.07 (inactive); in experiment [9], -0.18 (inactive); in experiment [10] it was 1.74. This compound also displayed a composite z-score in [2] of -0.328.

Take `CCOc1ccc(N2C(=O)CSC2c2cccc([N+](=O)[O-])c2)cc1` (stereo not given): the z-score was 0.379 (inactive) in experiment [1]; 0.289 (inactive) in [3]; 0.285 (inactive) in [4]; 0.85 (inactive) in [5]; 0.0093 (inactive) in [6]; -0.287 in experiment [7]. In addition, the z-score in experiment [8] is -0.957 (inactive); in [9] it was -0.214 (inactive); in [10], 0.887. In [2], the composite z-score stood at 0.166.

For the compound `COc1ccc(C(=O)Nc2cccc(CN3C(=O)[C@]4(O[C@H](CCn5cc(CCO)nn5)[C@@H]([Si](C)(C)c5ccc(OC)cc5)[C@@H]4C)c4ccccc43)c2)cc1`, the z-score in experiment [1] is -0.856 (inactive); in experiment [3], 6.78 (inactive); in [4], 2.29 (inactive); in [5] it was 0.155 (inactive); in [6] it was 1.7 (inactive); in experiment [7], -0.815. For the same compound, the z-score in [8] was -1.91 (inactive); in experiment [9], -0.0331 (inactive); in [10], 2.87. The compound also registered a composite z-score in experiment [2] of -0.0061.

With `C[N+](C)(C)CCCC[C@@H]1NC(=O)[C@@H]2C[C@H](C(=O)NCCCCCN)[C@H](c3ccc(O)cc3)N2C1=O`, the z-score in experiment [1] is 1.31 (inactive); in experiment [3], 0.455 (inactive); in experiment [4], 0.0158 (inactive); in experiment [5], -0.284 (inactive); in experiment [6], -1.78 (inactive); in experiment [7], 0.612. In addition, the results for the z-score in experiment [8], in [9] and in experiment [10] were -0.102 (inactive), -0.316 (inactive) and 1.33, respectively. The composite z-score in [2] turned out to be 0.906.

Consider `COC(=O)C[C@H]1O[C@@H](CCc2ccccc2)[C@@H](C)[C@@H]1[Si](C)(C)c1ccc(OC)cc1`, for which the z-score was -0.95 (inactive) in experiment [1]; 2.54 (inactive) in [3]; 0.719 (inactive) in experiment [4]; -0.0062 (inactive) in experiment [5]; -0.0887 (inactive) in [6]; 0.0216 in experiment [7]. Moreover, the z-score is 1.34 (inactive) in experiment [8], -0.0337 (inactive) in experiment [9] and -2.06 in [10]. Besides, the composite z-score in experiment [2] was -0.188.

In the case of `CN(C)CCCCCCNC(=O)[C@@H]1C[C@@H]2C(=O)N[C@@H](CCCC[N+](C)(C)C)C(=O)N2[C@@H]1c1ccc(O)cc1`, the z-score was -0.3 (inactive) in experiment [1]; 1.59 (inactive) in experiment [3]; -0.375 (inactive) in experiment [4]; -0.604 (inactive) in experiment [5]; 0.0077 (inactive) in [6]; -0.607 in [7]. In addition, the z-score in experiment [8] was -1.47 (inactive); in [9], -0.773 (inactive); in experiment [10], -1.4. Also, the composite z-score in [2] is -0.612.
